# Assay results reported in the supplement of paper PMC10981050.
# “And” between values parts separate entries of the source, which are not always exact repeats. Equal values may be shown once. Where a name gives a salt, the structure may show the parent alone.
# Key:
# Assay in all cases: cell viability relative to vehicle control; higher = less cytotoxic
# [1] = system: K562; settings: 10 µM; SRSF2 genotype: SRSF2 wt/wt
# How it was run: (§1)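 Mutant clones made by CRISPR editing and their isogenic wild-type counterparts, from four leukaemia lines, were exposed to a single 10 µM dose of each library compound for 48 h. The supernatant was then removed and CellTiter-Glo luminescence was read. Viability was reported as percent of the on-plate vehicle control.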
# [2] = system: MARIMO; settings: 10 µM
# How it was run: as §1
# [3] = system: MOLM14; settings: 10 µM
# How it was run: as §1
# [4] = system: OCI-AML2; settings: 10 µM
# How it was run: as §1
SMILES,cell viability [1],cell viability ([2]; SRSF2 genotype: SRSF2 P95H/wt),cell viability ([2]; SRSF2 genotype: SRSF2 wt/wt),cell viability ([3]; SRSF2 genotype: SRSF2 P95H/wt),cell viability ([3]; SRSF2 genotype: SRSF2 wt/wt),cell viability ([4]; SRSF2 genotype: P95H/wt),cell viability ([4]; SRSF2 genotype: wt/wt)
O=C(/C=C/c1ccc(O)c(O)c1/C=C/c1ccc(O)c(O)c1)O[C@H](Cc1ccc(O)c(O)c1)C(=O)O [Salvianolic acid A],70.5%,86.4%,94.7%,73.7%,62.1%,98.2%,95%
O=C(NC1CCNCC1)c1n[nH]cc1NC(=O)c1c(Cl)cccc1Cl,26.4% and 27.1%,13.2% and 15.4%,6.7% and 6.57%,3.09% and 4.11%,0.56% and 0.84%,5.65% and 5.71%,17.9% and 18%
Cc1coc2c1C(=O)C(=O)c1c-2ccc2c1CCCC2(C)C [Tanshinone IIA (Tanshinone B)],52.2%,98.2%,89%,88.8%,79.7%,84.1%,83.3%
O=c1cc(-c2ccc(O)c(O)c2O)oc2ccccc12,69.2%,98.5%,87.9%,81.8%,68.4%,108%,105%
C[C@@H](NC(=O)c1ncnc(N)c1Cl)c1ncc(C(=O)Nc2cc(C(F)(F)F)c(Cl)cn2)s1,51.4%,54.7%,58.1%,86.1%,95.3%,66.9%,69.8%
CCN(C)S(=O)(=O)Nc1ccc(F)c(C(=O)c2c[nH]c3ncc(-c4cnc(C5CC5)nc4)cc23)c1F,59.2%,83.6%,87.5%,79.3%,92.7%,91.5%,84.7%
CNC(=O)c1ccccc1Nc1nc(Nc2ccc(N3CCOCC3)cc2OC)ncc1Cl,113%,44.3%,39.6%,9.8%,6.5%,13.3%,20.4%
O=C1NC(=O)[C@@H](c2cn3c4c(cccc24)CCC3)[C@@H]1c1c[nH]c2ccccc12 [ARQ 197 (Tivantinib)],37%,6.87%,9.91%,17.9%,4.13%,12.1%,15.4%
COc1cc([C@@H]2c3cc4c(cc3[C@@H](O[C@@H]3O[C@@H]5CO[C@@H](C)O[C@H]5[C@H](O)[C@H]3O)[C@H]3COC(=O)[C@H]23)OCO4)cc(OC)c1O [Etoposide (VP-16)],82%,7.2%,6.84%,15.3%,4.31%,13%,14.8%
Nc1nc(N)c2nc(-c3ccccc3)c(N)nc2n1 [Triamterene],33%,98.2%,101%,93.7%,101%,101%,101%
O=C(O[C@@H]1O[C@@H]2COC(=O)c3cc(O)c(O)c(O)c3-c3c(cc(O)c(O)c3O)C(=O)O[C@H]([C@H]1O)[C@@H]2O)c1cc(O)c(O)c(O)c1 [Corilagin],81.5%,86.9%,81.3%,86.4%,82.2%,103%,96.2%
Cc1cc(N2C[C@@H](C)N[C@@H](C)C2)ncc1-c1ccc(-c2nc3c(ccn3C)c(=O)[nH]2)cc1,59%,79.6%,76.4%,0.95%,1.53%,5.67%,3.85%
NC(=O)Nc1sc(-c2ccc(F)cc2)cc1C(N)=O,79.8%,56.3%,50%,20.5%,11%,20.2%,26.5%
CCNC(=O)C#Cc1ccc2c(C(=Nc3ccc(CN(C)C)cc3)c3ccccc3)c(O)[nH]c2c1,53.4%,26.7%,25.1%,4.97%,7.91%,11.9%,17.2%
C[C@@H]1CCN(C(=O)CC#N)C[C@@H]1N(C)c1ncnc2[nH]ccc12,99.6% and 112%,97.6% and 104%,99.8% and 112%,85.3% and 95.7%,104%,96.5% and 99.1%,93.8% and 101%
COc1cc2c[n+](C)c3c4cc5c(cc4ccc3c2cc1OC)OCO5 [Nitidine Chloride],46.1%,38.6%,34.6%,0.55%,0.7%,0.61%,0.76%
O=C(O)C(=O)O.[NH-]C1CCCCC1[NH-].[Pt+2] (centres undefined) [Oxaliplatin (Eloxatin)],72.8%,22%,62%,56.1%,48.2%,23.8%,62.9%
COc1cccc(-c2ccc(NC(=O)C3=C(C(=O)O)CCC3)c(F)c2)c1 [Vidofludimus],93.2%,115%,120%,114%,108%,112%,112%
O=C(O[C@@H]1Cc2c(O)cc(O)cc2O[C@H]1c1cc(O)c(O)c(O)c1)c1cc(O)c(O)c(O)c1 [Gallocatechin gallate],71%,91.1%,91.7%,77.3%,67.3%,94.1%,87.8%

SMILES,cell viability [1],cell viability ([2]; SRSF2 genotype: SRSF2 P95H/wt),cell viability ([2]; SRSF2 genotype: SRSF2 wt/wt),cell viability ([3]; SRSF2 genotype: SRSF2 P95H/wt),cell viability ([3]; SRSF2 genotype: SRSF2 wt/wt),cell viability ([4]; SRSF2 genotype: P95H/wt),cell viability ([4]; SRSF2 genotype: wt/wt)
O=C(CCCCCCNC(=O)c1cnc(N(c2ccccc2)c2ccccc2Cl)nc1)NO [Citarinostat (ACY-241)],47.4%,8.12%,20.9%,2.1%,1.84%,0.7%,1.25%
NC(CO)C(=O)NNCc1ccc(O)c(O)c1O (centres undefined) [Benserazide HCl],80.2%,103%,95.5%,85.3%,71.6%,94.2%,99.5%
COc1cc2ncnc(Nc3ccc(F)c(Cl)c3)c2cc1OCCCN1CCOCC1 [Gefitinib (ZD1839)],,63.4%,63.1%,39.7%,45.2%,53.4%,50.9%
c1cc(-c2cnn3cc(-c4ccc(OCCN5CCCCC5)cc4)cnc23)ccn1 [Dorsomorphin (Compound C)],64.1%,73.8%,80.9%,16.4%,10.9%,33.1%,36.2%
CCn1cc(C(=O)O)c(=O)c2c(N)c(F)c(NC3CCCCC3)cc21,80.6%,94.2%,125%,106%,117%,120%,136%
Cn1cc(-c2ccc(F)c(C(F)(F)F)c2)nc1C1CCN(c2ncnc3[nH]ncc23)CC1,86% and 80.8%,88.3% and 83.6%,96.6% and 99.4%,92.3% and 80.4%,95.3% and 97.3%,85.9% and 77.1%,92.6% and 79.5%
CCS(=O)(=O)N1CCN(c2ccc(Nc3ncc(C(N)=O)c(NC4CC4)n3)cc2)CC1,63.2%,65.2%,63.1%,7.8%,8.15%,12.1%,15.5%
c1nc2c(NC3CCCCC3)nc(Nc3ccc(N4CCOCC4)cc3)nc2[nH]1 [Reversine],70.6%,38%,33.8%,9.79%,7.29%,10.8%,16.3%
Nc1cc(N)c(N)cc1N,69.4%,104%,109%,96.3%,105%,103%,103%
COc1cc2/c(=N/c3ccc(Br)cc3F)nc[nH]c2cc1OCC1CCN(C)CC1 [Vandetanib (ZD6474)],41%,83%,97.2%,57.6%,68.6%,77.3%,75.4%
COc1cc(-c2cc(-c3ccc(N4CCNCC4)cc3)cnc2C)cc(OC)c1OC,31.1%,46.2%,46.9%,37.1%,31.9%,17.7%,29.3%
O=C1[C@H](Cc2ccc(O)cc2)N2C(=O)CCN(C(=O)NCc3ccccc3)[C@H]2CN1Cc1cccc2ccccc12,47% and 37.9%,60.6% and 53.5%,59.4% and 48.2%,63.6% and 52%,43.8% and 35.6%,54.4% and 45.4%,42.3% and 36.8%
Cc1cnc(-c2cnc(NCCNc3ccc(C#N)cn3)nc2-c2ccc(Cl)cc2Cl)[nH]1,63.6% and 69.4%,96.3% and 94.4%,119% and 126%,87.2% and 98.8%,103% and 110%,95.8% and 99.6%,124% and 133%
C[C@H](CS)C(=O)N1CCC[C@H]1C(=O)O [Captopril (Capoten)],,103%,106%,102%,102%,97.7%,97.8%
COc1cc2nccc(Oc3ccc(NC(=O)Nc4ccc(F)cc4F)c(F)c3)c2cc1OC,93.5%,109%,112%,25.1%,19.4%,40.2%,51.5%
COc1ccc(F)c(F)c1C(=O)c1cnc(NC2CCN(S(C)(=O)=O)CC2)nc1N,54.3%,11.3%,12.1%,1.28%,0.27%,3.74%,15.6%
Oc1ccc2c(c1)OC[C@]1(O)Cc3cc(O)c(O)cc3[C@H]21 [Brazilin],85.9%,46.3%,11.3%,40.4%,45.2%,73.2%,77.5%
COc1ccc(N2C(=O)/C(=C\c3ccc([N+](=O)[O-])s3)SC2=S)cc1,66.2%,71.8%,52.8%,36.7%,58.2%,0.66%,5.17%
CN(c1ncccc1CNc1nc(Nc2ccc3c(c2)CC(=O)N3)ncc1C(F)(F)F)S(C)(=O)=O,27.9% and 21.1%,10.2% and 11.6%,3.77% and 4.68%,0.98% and 1.3%,0.43% and 0.45%,1.6% and 2.15%,13% and 13.3%
